system: ERBB3; conditions: concentration: 1 μM,replicates: in singlicate; n = 1
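Also: KINOMEscan kinase panel screen.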

Row | SMILES | %Inh
1 | Cc1cc2cn[nH]c2cc1-c1cccc2c(N)c(C(N)=O)nnc12 | 30%
2 | COc1ccc(C[C@@H](CN)NC(=O)c2cc(Br)c(-c3ccnc4[nH]ccc34)s2)cc1.Cl.Cl [GSK1389063] | 0%
3 | O=C(NCCNc1ccnc(NCc2ccc(F)cc2)n1)c1cc2ccccc2s1 [GSK1379944] | 0%
4 | C[C@H]1Oc2cc(cnc2N)-c2c(nn(C)c2C#N)CN(C)C(=O)c2ccc(F)cc21 | 0%
5 | O=C(NCCCN1CCOC1=O)c1cnc(NCc2cc(Cl)ccc2Cl)nc1NC1CCCC1 | 0%
6 | NC(=O)c1cc(-c2ccccc2)cc2c(C3CCNCC3)c[nH]c12 [GSK301362] | 0%
7 | CN(C)CCOc1ccc(-c2cc(-c3c[nH]nc3-c3ccccn3)ccn2)cc1 [GW835314] | 43%
8 | C[C@@H](Oc1cc(-c2cnn(C3CCNCC3)c2)cnc1N)c1c(Cl)ccc(F)c1Cl | 0%
9 | Cc1occc1-c1nc(N)c(OC[C@@H](N)Cc2c[nH]c3ccccc23)cc1-c1cc2c(C)n[nH]c2cn1 [GSK1660450] | 0%

system: ERBB4; conditions: concentration: 1 μM,replicates: in singlicate; n = 1

Row | SMILES | %Inh
10 | CCN(CC)CCOc1ccc(Nc2ncc3cc(-c4c(Cl)cccc4Cl)c(=O)n(C)c3n2)cc1 [SB-601273] | 82%
11 | Cc1cc(C(=O)Nc2ccc(Oc3ccc4nc(NC(=O)C5CC5)cn4n3)cc2)nn1-c1ccccc1 | 19%
12 | Cl.Oc1cc(-c2nc(-c3ccccc3)[nH]c2-c2ccncc2)ccc1Cl [SB-386023] | 23%
13 | CNC(=O)c1ccccc1Sc1ccc2c(/C=C/c3ccccn3)n[nH]c2c1 | 6%
14 | Cc1ccc2c(-c3ccncc3)c(-c3ccc(F)cc3)nn2c1.Cl [GW461484] | 3%
15 | CN(C)CC(O)COc1ccc(Nc2nccc(-c3cnn4nc(N5CCOCC5)ccc34)n2)cc1 (centres unmarked) [GW767488] | 33%
16 | Cl.Cl.Nc1nc(-c2ccc3c(N)n[nH]c3c2)cc(N2CCCC(NC(=O)c3ccccc3)C2)n1 (centres unmarked) [GSK2286775] | 33%
17 | CCn1c(-c2nonc2N)nc2c(C#CC(C)(C)O)nc(OCCN)cc21.Cl.Cl [GSK902056] | 20%
18 | CC(C)Nc1cc(-c2ccc3c(N)n[nH]c3c2)nc(N)n1 [GSK2221681] | 0%
19 | Cl.Cl.NC[C@H](CC1CCCCC1)NC(=O)c1cc(Br)c(-c2ccnc3[nH]ccc23)s1 [GSK1581427] | 22%
20 | Cc1ccc(-n2nc(C(C)(C)C)cc2NC(=O)Nc2ccc(OCCN3CCOCC3)c3ccccc23)cc1 [GW839464] | 0%
21 | Nc1nc(Nc2ccccc2)cc(-c2ccc3c(N)n[nH]c3c2)n1 [GSK2225749] | 0%
22 | C[C@@H]1CCN(C(=O)CC#N)C[C@@H]1N(C)c1ncnc2[nH]ccc12 | 15%
23 | CCN(CC)CCCCNc1ncc2cc(-c3c(Cl)cccc3Cl)c(NC(=O)NC(C)(C)C)nc2n1 | 38%
24 | CC(C)N1C(=O)Cc2cc(Nc3ncc(C(F)(F)F)c(NCc4cccc(S(C)(=O)=O)c4)n3)ccc21 | 0%
25 | Cl.Cl.NC[C@H](Cc1ccc(C(F)(F)F)cc1)NC(=O)c1cc(Br)c(-c2ccnc3[nH]ccc23)s1 [GSK1487252] | 41%
26 | Cc1n[nH]c2ccc(-c3cc(OC[C@@H](N)Cc4ccccc4)cnc3-c3ccoc3)cc12.O=C(O)C(F)(F)F.O=C(O)C(F)(F)F [GSK507358] | 64%
27 | Cc1cc2cn[nH]c2cc1-c1cccc2c(N)c(C(N)=O)nnc12 | 87%
28 | COc1ccc(C[C@@H](CN)NC(=O)c2cc(Br)c(-c3ccnc4[nH]ccc34)s2)cc1.Cl.Cl [GSK1389063] | 38%
29 | O=C(NCCNc1ccnc(NCc2ccc(F)cc2)n1)c1cc2ccccc2s1 [GSK1379944] | 0%
30 | C[C@H]1Oc2cc(cnc2N)-c2c(nn(C)c2C#N)CN(C)C(=O)c2ccc(F)cc21 | 0%
31 | O=C(NCCCN1CCOC1=O)c1cnc(NCc2cc(Cl)ccc2Cl)nc1NC1CCCC1 | 9%
32 | NC(=O)c1cc(-c2ccccc2)cc2c(C3CCNCC3)c[nH]c12 [GSK301362] | 9%
33 | CN(C)CCOc1ccc(-c2cc(-c3c[nH]nc3-c3ccccn3)ccn2)cc1 [GW835314] | 0%
34 | C[C@@H](Oc1cc(-c2cnn(C3CCNCC3)c2)cnc1N)c1c(Cl)ccc(F)c1Cl | 0%
35 | Cc1occc1-c1nc(N)c(OC[C@@H](N)Cc2c[nH]c3ccccc23)cc1-c1cc2c(C)n[nH]c2cn1 [GSK1660450] | 56%

system: T1, ERK1; conditions: concentration: 1 μM,replicates: in singlicate; n = 1
T1 construct: gene MAPK3

Row | SMILES | %Inh
36 | CCN(CC)CCOc1ccc(Nc2ncc3cc(-c4c(Cl)cccc4Cl)c(=O)n(C)c3n2)cc1 [SB-601273] | 30%
37 | Cc1cc(C(=O)Nc2ccc(Oc3ccc4nc(NC(=O)C5CC5)cn4n3)cc2)nn1-c1ccccc1 | 0%
38 | Cl.Oc1cc(-c2nc(-c3ccccc3)[nH]c2-c2ccncc2)ccc1Cl [SB-386023] | 0%
39 | CNC(=O)c1ccccc1Sc1ccc2c(/C=C/c3ccccn3)n[nH]c2c1 | 16%
40 | Cc1ccc2c(-c3ccncc3)c(-c3ccc(F)cc3)nn2c1.Cl [GW461484] | 11%
41 | CN(C)CC(O)COc1ccc(Nc2nccc(-c3cnn4nc(N5CCOCC5)ccc34)n2)cc1 (centres unmarked) [GW767488] | 0%
42 | Cl.Cl.Nc1nc(-c2ccc3c(N)n[nH]c3c2)cc(N2CCCC(NC(=O)c3ccccc3)C2)n1 (centres unmarked) [GSK2286775] | 0%
43 | CCn1c(-c2nonc2N)nc2c(C#CC(C)(C)O)nc(OCCN)cc21.Cl.Cl [GSK902056] | 0%
44 | CC(C)Nc1cc(-c2ccc3c(N)n[nH]c3c2)nc(N)n1 [GSK2221681] | 0%
45 | Cl.Cl.NC[C@H](CC1CCCCC1)NC(=O)c1cc(Br)c(-c2ccnc3[nH]ccc23)s1 [GSK1581427] | 1%
46 | Cc1ccc(-n2nc(C(C)(C)C)cc2NC(=O)Nc2ccc(OCCN3CCOCC3)c3ccccc23)cc1 [GW839464] | 0%
47 | Nc1nc(Nc2ccccc2)cc(-c2ccc3c(N)n[nH]c3c2)n1 [GSK2225749] | 0%
48 | C[C@@H]1CCN(C(=O)CC#N)C[C@@H]1N(C)c1ncnc2[nH]ccc12 | 0%
49 | C=CC(=O)Nc1cc2c(Nc3ccc(F)c(Cl)c3)ncnc2cc1OCCCN1CCOCC1 [GW781483] | 0%
50 | CCN(CC)CCCCNc1ncc2cc(-c3c(Cl)cccc3Cl)c(NC(=O)NC(C)(C)C)nc2n1 | 0%
51 | CC(C)N1C(=O)Cc2cc(Nc3ncc(C(F)(F)F)c(NCc4cccc(S(C)(=O)=O)c4)n3)ccc21 | 0%
52 | Cl.Cl.NC[C@H](Cc1ccc(C(F)(F)F)cc1)NC(=O)c1cc(Br)c(-c2ccnc3[nH]ccc23)s1 [GSK1487252] | 31%
53 | Cc1n[nH]c2ccc(-c3cc(OC[C@@H](N)Cc4ccccc4)cnc3-c3ccoc3)cc12.O=C(O)C(F)(F)F.O=C(O)C(F)(F)F [GSK507358] | 79%
54 | Cc1cc2cn[nH]c2cc1-c1cccc2c(N)c(C(N)=O)nnc12 | 22%
55 | COc1ccc(C[C@@H](CN)NC(=O)c2cc(Br)c(-c3ccnc4[nH]ccc34)s2)cc1.Cl.Cl [GSK1389063] | 12%
56 | O=C(NCCNc1ccnc(NCc2ccc(F)cc2)n1)c1cc2ccccc2s1 [GSK1379944] | 95.4%
57 | C[C@H]1Oc2cc(cnc2N)-c2c(nn(C)c2C#N)CN(C)C(=O)c2ccc(F)cc21 | 11%
58 | O=C(NCCCN1CCOC1=O)c1cnc(NCc2cc(Cl)ccc2Cl)nc1NC1CCCC1 | 1%
59 | NC(=O)c1cc(-c2ccccc2)cc2c(C3CCNCC3)c[nH]c12 [GSK301362] | 0%
60 | CN(C)CCOc1ccc(-c2cc(-c3c[nH]nc3-c3ccccn3)ccn2)cc1 [GW835314] | 2%
61 | C[C@@H](Oc1cc(-c2cnn(C3CCNCC3)c2)cnc1N)c1c(Cl)ccc(F)c1Cl | 0%
62 | Cc1occc1-c1nc(N)c(OC[C@@H](N)Cc2c[nH]c3ccccc23)cc1-c1cc2c(C)n[nH]c2cn1 [GSK1660450] | 0%
